# Measurements published in PubChem BioAssay AID1851 (National Center for Advancing Translational Sciences (NCATS), 2009).
# Out of some 16,000 compounds screened, about 5,800 (36%) were called active. Another 23% or so got no clear call; they are omitted. The list shows a part of the results. Unmarked numbers belong to inactive results. The call rests on the fitted dose curve; in most records, active means well fitted curve in the direction sought with a large enough effect; inconclusive means small, poorly fitted or top-dose-only effect, or effect the other way; inactive means no such curve, though single readings can be large or run the other way.
# Target: Cytochrome P450 2C19 (Homo sapiens) (UniProt P33261)
# Sequence (P33261 whole entry, looked up): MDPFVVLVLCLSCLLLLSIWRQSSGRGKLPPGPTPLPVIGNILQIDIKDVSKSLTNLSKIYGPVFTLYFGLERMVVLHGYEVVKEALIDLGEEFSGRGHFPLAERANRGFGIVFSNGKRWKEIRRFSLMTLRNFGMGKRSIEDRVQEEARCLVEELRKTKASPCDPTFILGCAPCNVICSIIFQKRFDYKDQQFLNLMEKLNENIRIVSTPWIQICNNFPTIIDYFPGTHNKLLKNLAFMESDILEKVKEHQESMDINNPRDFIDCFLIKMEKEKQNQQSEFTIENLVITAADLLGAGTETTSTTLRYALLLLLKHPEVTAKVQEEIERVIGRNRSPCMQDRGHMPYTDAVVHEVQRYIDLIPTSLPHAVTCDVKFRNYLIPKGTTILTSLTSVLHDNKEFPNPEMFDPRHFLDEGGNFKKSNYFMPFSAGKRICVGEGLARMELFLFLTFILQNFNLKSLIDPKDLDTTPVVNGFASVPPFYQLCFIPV
# Assay: Cytochrome panel assay with activity outcomes
# Details: recombinant CYP, pro-luciferin dealkylation, luminescence, p450-cyp2c19; series mostly up to 57.1 µM; activity, negative = inhibition: at the top concentration
# On the % scale 0 is the no-effect control and ±100 the full control effect.
SMILES,"activity, negative = inhibition",AC50
COCCNC(=S)NC1CC2CCCC(C1)N2Cc1cccs1 (stereo not given),-11.7%,–
C[C@@]12CC[C@H](O[C@@H]3O[C@H](CO)[C@@H](O)[C@H](O)[C@@H]3O)C[C@@H]1CC[C@H]1[C@H]2CC[C@@]2(C)[C@@H](C3=CCOC3=O)CC[C@]12O,22.6% [at 11.4 µM],–
c1cc(CN2CCC3(CCNCC3)CC2)ccn1,-9.72%,–
CC(=NCCN1CCOCC1)c1c(O)n(Cc2ccccc2)c(=O)[nH]c1=O,8.57%,–
Cc1ncc([N+](=O)[O-])n1CCN=[N+]=[N-],21.1% [at 11.4 µM],–
Cc1c([C@@H](C)[C@H]2NC[C@H](C)C[C@@H]2O)ccc2c1C[C@@H]1[C@H]2CC=C2C[C@@H](O)CC[C@@]21C,26.3% [at 11.4 µM],–
CSC([N-]/N=C/c1cccc(C)n1)=[S]=[Cu].CS[C@H]([S-])[N-]/N=C/c1cccc(C)n1,–,0.2 µM (active)
COc1ccc2c(c1O)-c1c(OC)c(OC)cc3c1[C@H](C2)N(C)CC3,-24.7% [at 25.6 µM],–
C=CCN1C[C@@H](C)N([C@H](c2ccc(C(=O)N(CC)CC)cc2)c2cccc(OC)c2)C[C@H]1C,-13.5%,–
Cc1ccc2c(c1)N(CCC(=O)N1CCC3(CC1)OCCO3)C(=O)C(C)O2 (stereo not given),–,0.708 µM (active)
O=[N+]([O-])c1cc(-c2ccc([As](=O)(O)O)cc2)ccc1[As](=O)(O)O,22.9% [at 11.4 µM],–
Cc1o[nH]c(=O)c1C[C@@H](N)C(=O)O,-36.4%,–
c1ccc(CN2CCC3(CCNCC3)CC2)cc1,–,5.01 µM (active)
CS(=N)(=O)CC[C@H](N)P(=O)(O)O (stereo not given in full),2.48% [at 11.4 µM],–
CC(C)Oc1cc(-n2c(=S)[nH]c3ccccc3c2=O)c(Cl)cc1Cl,–,0.224 µM (active)
CNC(C)(C)Cc1ccccc1,31.5% [at 25.6 µM],–
CCCCn1c(O)c(C=NCCN2CCCCC2)c(=O)[nH]c1=O,-13.8%,–
Clc1cnc(Oc2ccc(Oc3ncc(Cl)cc3Cl)cc2)c(Cl)c1,-18.5%,–
O=C(O)[C@H]1CCN1,-2.64%,–
O=C(NCCN1CCN(C(=O)C(c2ccccc2)c2ccccc2)CC1)C(=O)Nc1ccccc1,–,25.1 µM (active)
O=P(c1ccccc1)(c1ccccc1)N1CC2(CC2)CC(O)(c2ccccc2)C1 (stereo not given),-42.2%,–
C[C@H]1C(=O)O[C@@H]2CCN3CC=C(COC(=O)[C@@](C)(O)[C@@]1(C)O)[C@H]23,5.72% [at 25.6 µM],–
CCc1ccccc1NC(=S)NC1CC2CCC(C1)N2Cc1ccco1 (stereo not given),-14.7%,–

SMILES,"activity, negative = inhibition",AC50
CS(=O)(=O)O[C@H]1CN2CCC1CC2,20.2% [at 11.4 µM],–
c1cnc(N2CCC3(CCNCC3)CC2)nc1,–,inactive
CCNC[C@H](O)c1cccc(O)c1,-8.41% [at 25.6 µM],–
CN(C(=O)Cc1ccc(Cl)c(Cl)c1)[C@H](CN1CCCC1)c1ccccc1,–,0.316 µM (active)
NCCc1c[nH]c2ccccc12,-13.2%,–
C[C@]12CC[C@H](O)CC1=CC[C@@H]1[C@H]2CC[C@]2(C)C(=O)CC[C@H]12,-18.9%,–
O=C(Nc1cccc(F)c1)N1CC2(CCN(C(=O)Oc3ccccc3)CC2)C1,-16.3%,–
Brc1c(NC2=NCCN2)ccc2nccnc12,-34.5%,–
COC(=O)[C@H]1[C@H](c2ccccc2)C(=O)[C@@]2(O)c3ccccc3O[C@@]12c1ccccc1,-15.7% [at 11.4 µM],–
Cc1ccc(CCN2CC(C(=O)N3CCC4(CC3)OCCO4)CC2=O)cc1 (stereo not given),-13.7%,–
N[C@H](Cc1o[nH]c(=O)c1Cl)C(=O)O,–,1.26 µM (active)
COc1ccc2c(c1OC)CN1CCc3cc4c(cc3[C@H]1C2)OCO4,–,1.26 µM (active)
O=C(O)/C=C\c1ccc[c]([Sb](=[O])([OH])[OH])c1,-11.2% [at 11.4 µM],–
O=C(O)/C=C(\CC(=O)O)C(=O)O,-16.7% [at 11.4 µM],–
CN1CCN(c2ccc([N+](=O)[O-])c(N/N=C3\CN4CCC3CC4)c2)CC1,–,7.08 µM (active)
CC(C)[C@H](CO)Nc1nc(Nc2cccc(Cl)c2)c2ncn(C(C)C)c2n1,-35.5%,–
NCCCNCCSP(=O)(O)O,-12%,–
CC(=O)O/C(=C1/C[C@H]2[C@@H]3CC=C4C[C@@H](OC(C)=O)CC[C@]4(C)[C@@H]3CC[C@]2(C)C1=O)C(F)(F)F,10.6% [at 11.4 µM],–
c1ccc2c(N3CCNCC3)cccc2c1,41%,–
[N-]=[N+]=CC(=O)CC[C@H](N)C(=O)O,0.0153% [at 11.4 µM],–
COc1ccc(CCNc2cc(-c3ccccc3)nc3ncnn23)cc1,–,11.2 µM (active)
COC(=O)N1CCC2(CCCN(C)C2)CC1,-41.1%,–
